Screening data: PubChem, National Center for Advancing Translational Sciences (NCATS)
FLuc inh = Firefly luciferase inhibition profiling of diverse chemical library using quantitative high-throughput screening; Luciferin 4-monooxygenase (Photinus pyralis), P08659; purified P. pyralis luciferase, luminescence, biochemical; Potency, µM (top dose mostly 115 µM), most hits filed as inhibitors; hit rate 2.5% among 76,000; further: nearly all actives have a fitted effect of over 65% in size
Target sequence (P08659 whole entry, looked up): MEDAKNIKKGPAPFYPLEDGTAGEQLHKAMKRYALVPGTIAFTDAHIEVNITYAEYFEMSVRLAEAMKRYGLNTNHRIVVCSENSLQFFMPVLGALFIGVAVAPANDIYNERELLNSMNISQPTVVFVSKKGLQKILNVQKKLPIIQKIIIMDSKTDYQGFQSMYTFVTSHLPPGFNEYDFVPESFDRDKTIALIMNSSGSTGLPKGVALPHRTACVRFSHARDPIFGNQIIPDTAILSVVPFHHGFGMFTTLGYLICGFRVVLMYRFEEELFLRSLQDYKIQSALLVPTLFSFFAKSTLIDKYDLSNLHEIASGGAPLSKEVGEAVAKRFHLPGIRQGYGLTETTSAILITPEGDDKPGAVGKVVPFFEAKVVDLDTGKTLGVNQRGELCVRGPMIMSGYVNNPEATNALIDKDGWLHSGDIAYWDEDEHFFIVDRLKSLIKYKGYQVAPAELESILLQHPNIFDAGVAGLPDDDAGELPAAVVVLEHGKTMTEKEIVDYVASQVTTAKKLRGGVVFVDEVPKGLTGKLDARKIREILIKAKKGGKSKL
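Biochemical qHTS: compound (6-point titration) added to 10uM D-luciferin plus 10uM ATP in Tris acetate pH 7.5 buffer with Mg, Tween-20 and BSA, then purified enzyme at 10nM; light output imaged.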
NPR1 antag = Natriuretic polypeptide receptor (hNpr1) antagonism - Primary qHTS; Potency, µM (top dose mostly 46.3 µM), hits mostly inhibitors; HEK293 hNpr1 GloSensor cGMP, ANP-stimulated luminescence; Atrial natriuretic peptide receptor 1 (Homo sapiens), P16066; hit rate 1.6% among 76,000; AID 1347048, 2019; calls by dose curve; further: nearly all actives have a fitted effect of over 60% in size
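HEK293 cells stably expressing human Npr1 and cGMP GloSensor pGS-40F, loaded 2 h with 2% GloSensor reagent, given compound 30 min at room temperature. Luminescence read before and 20 min after 0.1 nM hNppA.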
SNCA viab count = GF-AFC viability counterscreen for inhibitors of alpha-synuclein gene (SNCA) expression. HEK-293-SNCA-luc viability, GF-AFC fluorescence, 24 h. Potency, µM (titrated, usually from 57.1 µM), usual class: cytotoxic. hit rate 0.12% among 150,000. AID 1671193, 2021; further: nearly all actives have a fitted effect of over 30% in size
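HEK-293-SNCA-luc cells (1500/well) plated 24 h, then exposed 24 h to a dilution series; GF-AFC added 30 min at 37C, fluorescence 405/540 nm; normalised to medium-only and DMSO wells, Hill fit.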
HEK cytotox = Cytotoxic Profiling in HEK 293 Cell Line of Diverse Libraries Using Quantitative High-Throughput Screening; HEK 293 viability, ATP luminescence (CellTiter-Glo), 48-72 h; hit rate 6.6% among 94,000; Potency, µM (top dose mostly 115 µM), actives largely listed as inhibitors; further: nearly all actives have a fitted effect of over 60% in size
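Pintool-delivered compounds were incubated with HEK 293 cells (250 cells/well) at 37 degree Celsius for 48 or 72 hr. ATP-dependent luminescence (CellTiter-Glo) then reported remaining viable cells.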
SNCA expr inh = Primary qHTS assay for inhibitors of alpha-synuclein gene (SNCA) expression; hit rate 0.17% among 140,000; Potency, µM (highest dose often 57.2 µM), usual class: inhibitors; HEK-293 SNCA-luciferase knock-in, luminescence, 24 h; AID 1671194, 2021; further: nearly all actives have a fitted effect of over 45% in size
NIH3T3 tox = Cytotoxic Profiling in NIH 3T3 Cell Line of Diverse Libraries Using Quantitative High-Throughput Screening. NIH 3T3 viability, CellTiter-Glo ATP luminescence, 48-72 h. Potency, µM (series often up to 96.7 µM), usual class: inhibitors. hit rate 4.3% among 94,000. AID 1345082, 2018; further: nearly all actives have a fitted effect of over 55% in size
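NIH 3T3 cells at 400 cells/well received 23 nL of compound by pintool and were incubated 48 or 72 h at 37 °C. Viability was read as ATP-coupled CellTiter-Glo luminescence.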
Each line names hits and unclear results; the compound was inactive in the other large screens. Compounds with a hit are over-represented: about 7.4% of the library has one in this group of screens. Unless noted, the call rests on the fitted dose curve; in most records, active means well fitted curve in the direction sought with a large enough effect; inconclusive means small, poorly fitted or top-dose-only effect, or another doubt; inactive means no such curve, though single readings can be large; an effect the other way counts as inactive or inconclusive.

COc1ccccc1-c1cnc2n[nH]c(-c3sccc3C)c2n1	HEK cytotox 89.1µM, NIH3T3 tox inconclusive
COc1ccc(F)cc1-c1cccc(C(=O)NCC(=O)NCc2ccc3c(c2)OCO3)c1	HEK cytotox 50.1µM, NIH3T3 tox inconclusive (no result: FLuc inh, NPR1 antag, SNCA viab count, SNCA expr inh)
O=C(N[C@H]1CCN2C(=O)[C@@H](Cc3c[nH]c4ccccc34)NC(=O)[C@H]12)c1ccccc1	none
CC(C)c1noc(-c2cccn3c(CNC(=O)c4ccccn4)nnc23)n1	SNCA expr inh inconclusive
CCC1Oc2ccc(NC(=O)Cc3ccc(OC)cc3)cc2CN(Cc2ccc(OC)cc2)C1=O (stereo not given)	HEK cytotox inconclusive, NIH3T3 tox inconclusive
COCC[C@]1(O)CCN(Cc2cc(F)ccc2-n2cccn2)C[C@H]1C	HEK cytotox inconclusive
COc1ccc(CNC2CN(C(=O)OC(C)(C)C)C2)cc1	none (no result: FLuc inh, NPR1 antag)
O=C(c1ccc(Cl)cc1)N1CCN(c2ccc3nnc(-c4ccccc4)n3n2)CC1	HEK cytotox inconclusive, NIH3T3 tox 44.7µM (no result: FLuc inh, NPR1 antag, SNCA viab count, SNCA expr inh)
COc1ccc(-c2cn3c(n2)CO[C@@H](CNCc2ccc(OC(F)(F)F)cc2)C3)cc1	FLuc inh inconclusive, NPR1 antag inconclusive, HEK cytotox 44.7µM, NIH3T3 tox inconclusive
CN(c1ccccc1)c1ccc2nnc(-c3cc(C(=O)NCCc4ccccc4)ccn3)n2n1	HEK cytotox inconclusive, NIH3T3 tox inconclusive
C=CCO[C@@H]1CCN2C(=O)c3cc(-c4cc(Cl)ccc4OC)ccc3NC(=O)[C@H]12	SNCA viab count inconclusive, HEK cytotox 63µM, SNCA expr inh inconclusive, NIH3T3 tox 100µM
COc1cc(Cl)c(C)cc1NC(=O)Cn1cccc1-c1nc(-c2ccc(F)cc2)no1	SNCA viab count inconclusive, SNCA expr inh inconclusive
CC1=C[C@@H](CNC(=O)C(C)(C)C)[C@H](C(C)C)C[C@H]1Cc1nnc(-c2ccccc2F)o1	SNCA viab count inconclusive, HEK cytotox 32µM, SNCA expr inh inconclusive, NIH3T3 tox inconclusive
CC(=O)NC1(C)CCN(Cc2cccc(Nc3cccc(Cl)c3)c2)C1 (stereo not given)	FLuc inh inconclusive, NPR1 antag inconclusive, HEK cytotox 71µM, NIH3T3 tox 45µM
Cn1ccc2c(C(=O)NCCc3cnc[nH]3)nc(-c3cccc(C(F)(F)F)c3)cc21	SNCA viab count inconclusive, HEK cytotox 40µM, SNCA expr inh inconclusive, NIH3T3 tox 35µM
CC(C)c1ccc(CN2CCC3(CC2)COCCN3C(=O)OCc2ccccc2)cc1	NPR1 antag inconclusive, SNCA viab count inconclusive, HEK cytotox 50µM, NIH3T3 tox 35µM
CCc1nn(-c2ccc(OC)cc2)c(Oc2ccccc2F)c1CCC(=O)N(CC)CC	SNCA viab count inconclusive, HEK cytotox inconclusive, NIH3T3 tox 45µM
Cc1ccc(C2Cn3cnc(C(=O)N4CCC(C(=O)NCCCc5ccccc5)CC4)c3CO2)cc1 (stereo not given)	FLuc inh 32µM
CCOc1cccc(CN2CCCCC23Cc2ccccc2CNC3=O)c1 (stereo not given)	HEK cytotox inconclusive, NIH3T3 tox inconclusive (no result: FLuc inh, NPR1 antag)
O=C(NCC1CC1)c1cc2n(n1)CC(c1ccc(Cl)cc1)OC2 (stereo not given)	HEK cytotox inconclusive, SNCA expr inh inconclusive, NIH3T3 tox 40µM
COc1ncccc1-c1cnc2[nH]cc(CC(=O)NCc3ccco3)c2c1	NPR1 antag inconclusive, HEK cytotox inconclusive, NIH3T3 tox inconclusive
O=C(c1ccccc1)N1CCn2c(nn(-c3ccc([N+](=O)[O-])cc3)c2=O)C1	none
Cc1nn(-c2ccccc2)c2c1C(C)N(CC1CN([S+](=O)([O-])C(C)C)C1)C2=O (stereo not given)	HEK cytotox inconclusive (no result: FLuc inh, NPR1 antag, SNCA viab count, SNCA expr inh)
O=C(c1ccoc1)N1CCC(n2cc(-c3nc(-c4ccccc4)no3)nn2)CC1	FLuc inh inconclusive, HEK cytotox inconclusive, NIH3T3 tox inconclusive
O=C(CCc1ccccc1)c1c(O)c([C@@H]2O[C@H](CO)[C@@H](O)[C@H](O)[C@H]2O)c(O)c([C@@H]2O[C@H](CO)[C@@H](O)[C@H](O)[C@H]2O)c1O	none (no result: FLuc inh, NPR1 antag, HEK cytotox, SNCA expr inh, NIH3T3 tox)
CC1=C[C@@H](CNC(=O)COCC(=O)O)[C@H](C(C)C)C[C@H]1Cc1nc2ccccc2n1C	none
O=C(c1cccnc1)N1CC(Oc2ccc(-c3noc(-c4ccccc4)n3)cc2)C1	FLuc inh inconclusive, NPR1 antag 11µM, SNCA viab count inconclusive, HEK cytotox inconclusive
O=C(NCCN1CCOCC1)c1ccc(-c2ccc(N3CCCCCC3)nc2)cc1	FLuc inh inconclusive, HEK cytotox 35µM, NIH3T3 tox 35µM
COc1ccccc1-c1cc(C(=O)NCc2cccnc2)nn2cccc12	HEK cytotox inconclusive, NIH3T3 tox inconclusive (no result: FLuc inh, NPR1 antag)
COc1ccc(CNC(=O)c2ccc3nc(CCc4ccccc4)oc3c2)c(OC)c1	none (no result: FLuc inh, NPR1 antag, HEK cytotox, NIH3T3 tox)
COCCN[C@@H]1C[C@@H]2c3[nH]c4ccccc4c3C[C@@H](C(=O)OC)N2[C@H](c2ccc(Cl)c(F)c2)C1	NPR1 antag inconclusive, HEK cytotox inconclusive, SNCA expr inh inconclusive, NIH3T3 tox 14µM
O=C1NC(=NC2CCCC2)C2(CCN(Cc3cccnc3)CC2)N1c1cc(F)cc(F)c1	NIH3T3 tox 31.6µM (no result: FLuc inh, NPR1 antag)
CCCCCNC(=O)C1CCN(C(=O)c2ccc(-c3cncnc3)cc2)CC1	NIH3T3 tox inconclusive (no result: FLuc inh, NPR1 antag)
COc1ccccc1-c1cc(-c2cccnc2)c2cncn2c1	HEK cytotox inconclusive, SNCA expr inh inconclusive, NIH3T3 tox inconclusive
COc1ccc(-c2cn3c(n2)CO[C@@H](CNC2CCOCC2)C3)cc1	none
Cc1cccc(CCNC(=O)CCc2nc(C3CCCN3S(C)(=O)=O)no2)c1 (stereo not given)	none
O=C(NCc1ccc2c(c1)OCO2)C1(c2ccc(Cl)cc2)CCOCC1	HEK cytotox inconclusive (no result: FLuc inh, NPR1 antag, SNCA viab count, SNCA expr inh)
COCc1ccc2c(c1)c(OC(C)(C)C(=O)NCc1ccncc1)nn2Cc1cccc(OC)c1	HEK cytotox inconclusive, NIH3T3 tox 10µM
Cn1ncc2c(C(=O)NCc3cccs3)cc(-c3ccc(Cl)cc3Cl)nc21	HEK cytotox 40µM, NIH3T3 tox inconclusive (no result: FLuc inh, NPR1 antag)
O=C(c1ccccn1)N1CCC2(COc3ncccc3S(=O)(=O)N2)C1 (stereo not given)	none (no result: FLuc inh, NPR1 antag)
